Experimental data from ChEMBL document CHEMBL1961873, “Compounds: GSK PKIS; Assays: Nanosyn kinase panel” (2012).

What was measured:
[1] = molecular target: T1, Muscle, skeletal receptor tyrosine-protein kinase (Homo sapiens) (UniProt O15146); conditions: at 1 µM;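 further: reported value is the mean percent inhibition of MuSK kinase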
T1 sequence (whole entry): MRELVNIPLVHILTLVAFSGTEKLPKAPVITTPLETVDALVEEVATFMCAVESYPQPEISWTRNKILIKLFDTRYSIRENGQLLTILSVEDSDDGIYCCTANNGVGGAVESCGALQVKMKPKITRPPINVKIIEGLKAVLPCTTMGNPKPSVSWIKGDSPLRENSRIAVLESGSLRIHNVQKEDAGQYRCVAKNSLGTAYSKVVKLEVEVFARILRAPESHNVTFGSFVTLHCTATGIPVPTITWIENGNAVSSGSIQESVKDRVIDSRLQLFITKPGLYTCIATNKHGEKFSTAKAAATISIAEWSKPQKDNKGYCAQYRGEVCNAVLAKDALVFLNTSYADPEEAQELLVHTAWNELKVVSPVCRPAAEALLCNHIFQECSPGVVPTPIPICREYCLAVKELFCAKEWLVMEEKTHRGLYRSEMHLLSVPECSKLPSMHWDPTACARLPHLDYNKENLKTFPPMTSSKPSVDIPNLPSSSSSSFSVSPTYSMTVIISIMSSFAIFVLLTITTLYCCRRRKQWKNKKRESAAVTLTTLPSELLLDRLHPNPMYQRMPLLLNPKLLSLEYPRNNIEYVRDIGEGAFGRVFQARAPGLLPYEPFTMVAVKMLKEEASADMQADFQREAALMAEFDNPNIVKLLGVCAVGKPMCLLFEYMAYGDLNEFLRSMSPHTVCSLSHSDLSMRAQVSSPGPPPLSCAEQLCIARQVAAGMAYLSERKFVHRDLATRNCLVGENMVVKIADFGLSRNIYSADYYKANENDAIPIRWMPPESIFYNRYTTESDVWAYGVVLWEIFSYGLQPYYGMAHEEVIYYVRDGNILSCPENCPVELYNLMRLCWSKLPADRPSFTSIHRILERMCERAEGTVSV

[2] = molecular target: Platelet-derived growth factor receptor alpha (Homo sapiens) (UniProt P16234); conditions: at 0.1 µM
[3] = molecular target: Platelet-derived growth factor receptor alpha (Homo sapiens) (UniProt P16234); conditions: at 1 µM
[4] = test system: Platelet-derived growth factor receptor alpha (Homo sapiens), P16234 [D842V]; conditions: at 0.1 µM
[5] = test system: Platelet-derived growth factor receptor alpha (Homo sapiens), P16234 [D842V]; conditions: at 1 µM
[6] = test system: Platelet-derived growth factor receptor alpha (Homo sapiens), P16234 [T674I]; conditions: at 0.1 µM
[7] = test system: Platelet-derived growth factor receptor alpha (Homo sapiens), P16234 [T674I]; conditions: at 1 µM
[8] = test system: Platelet-derived growth factor receptor alpha (Homo sapiens), P16234 [V561D]; conditions: at 0.1 µM
[9] = test system: Platelet-derived growth factor receptor alpha (Homo sapiens), P16234 [V561D]; conditions: at 1 µM
[10] = molecular target: Platelet-derived growth factor receptor beta (Homo sapiens) (UniProt P09619); conditions: at 0.1 µM;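 further: reported value is the mean percent inhibition of the kinase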
Platelet-derived growth factor receptor beta (Homo sapiens), sequence (P09619 whole entry): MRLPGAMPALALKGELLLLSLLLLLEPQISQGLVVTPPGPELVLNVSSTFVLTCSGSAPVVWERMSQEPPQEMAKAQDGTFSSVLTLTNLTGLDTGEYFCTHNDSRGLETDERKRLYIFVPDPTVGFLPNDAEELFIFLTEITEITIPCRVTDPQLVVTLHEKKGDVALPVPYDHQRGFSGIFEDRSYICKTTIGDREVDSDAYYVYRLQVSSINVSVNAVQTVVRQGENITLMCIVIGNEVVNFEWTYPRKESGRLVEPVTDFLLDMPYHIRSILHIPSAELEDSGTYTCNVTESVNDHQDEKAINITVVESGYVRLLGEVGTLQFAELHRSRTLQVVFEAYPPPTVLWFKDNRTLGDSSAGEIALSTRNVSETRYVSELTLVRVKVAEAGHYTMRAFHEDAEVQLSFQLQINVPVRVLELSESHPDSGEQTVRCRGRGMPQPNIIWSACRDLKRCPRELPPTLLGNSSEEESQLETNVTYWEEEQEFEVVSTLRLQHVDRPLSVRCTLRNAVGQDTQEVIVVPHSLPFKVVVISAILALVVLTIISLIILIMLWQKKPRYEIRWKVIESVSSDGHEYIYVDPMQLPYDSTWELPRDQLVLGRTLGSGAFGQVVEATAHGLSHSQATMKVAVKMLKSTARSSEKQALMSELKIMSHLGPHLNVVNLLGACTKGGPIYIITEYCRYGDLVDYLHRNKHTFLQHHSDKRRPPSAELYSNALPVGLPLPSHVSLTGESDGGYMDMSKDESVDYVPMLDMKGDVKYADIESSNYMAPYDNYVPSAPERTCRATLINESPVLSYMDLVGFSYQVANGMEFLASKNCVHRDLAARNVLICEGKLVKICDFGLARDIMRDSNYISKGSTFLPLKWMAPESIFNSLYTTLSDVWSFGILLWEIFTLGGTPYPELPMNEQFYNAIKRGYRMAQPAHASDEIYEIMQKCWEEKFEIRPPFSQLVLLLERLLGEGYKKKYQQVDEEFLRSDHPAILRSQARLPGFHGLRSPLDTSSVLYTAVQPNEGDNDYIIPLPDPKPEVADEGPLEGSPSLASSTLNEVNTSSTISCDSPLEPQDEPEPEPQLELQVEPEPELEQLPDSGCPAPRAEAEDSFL

Platelet-derived growth factor receptor alpha (Homo sapiens), sequence (P16234 whole entry): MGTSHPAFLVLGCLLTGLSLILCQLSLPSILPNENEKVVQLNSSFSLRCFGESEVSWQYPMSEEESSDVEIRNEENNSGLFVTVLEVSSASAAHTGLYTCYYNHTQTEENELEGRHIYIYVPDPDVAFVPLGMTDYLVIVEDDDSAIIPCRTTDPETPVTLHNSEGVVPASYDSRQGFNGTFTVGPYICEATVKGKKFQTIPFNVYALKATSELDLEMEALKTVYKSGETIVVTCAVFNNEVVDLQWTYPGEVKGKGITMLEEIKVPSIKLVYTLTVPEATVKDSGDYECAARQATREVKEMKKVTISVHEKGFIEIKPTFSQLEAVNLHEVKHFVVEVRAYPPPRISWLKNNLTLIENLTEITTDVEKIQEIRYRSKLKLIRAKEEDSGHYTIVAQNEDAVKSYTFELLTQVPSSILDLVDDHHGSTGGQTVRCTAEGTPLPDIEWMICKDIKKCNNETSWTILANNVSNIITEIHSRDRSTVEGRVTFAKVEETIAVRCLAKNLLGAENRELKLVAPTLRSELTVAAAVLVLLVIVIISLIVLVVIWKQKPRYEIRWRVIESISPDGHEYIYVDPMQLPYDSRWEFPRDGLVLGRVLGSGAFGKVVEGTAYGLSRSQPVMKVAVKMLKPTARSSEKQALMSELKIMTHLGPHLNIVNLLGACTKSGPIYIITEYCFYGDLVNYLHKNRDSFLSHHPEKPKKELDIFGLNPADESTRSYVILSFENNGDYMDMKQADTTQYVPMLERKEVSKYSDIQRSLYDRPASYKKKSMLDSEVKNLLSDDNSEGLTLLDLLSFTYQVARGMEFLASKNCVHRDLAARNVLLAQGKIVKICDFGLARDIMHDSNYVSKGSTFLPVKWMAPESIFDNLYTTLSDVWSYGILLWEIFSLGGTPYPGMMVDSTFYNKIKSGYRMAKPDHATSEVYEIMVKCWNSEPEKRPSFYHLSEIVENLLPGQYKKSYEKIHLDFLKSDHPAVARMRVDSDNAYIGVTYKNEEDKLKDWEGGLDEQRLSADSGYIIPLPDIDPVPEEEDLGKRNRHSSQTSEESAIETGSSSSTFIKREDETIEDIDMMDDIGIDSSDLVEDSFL
Platelet-derived growth factor receptor alpha (Homo sapiens), P16234 [V561D], sequence (P16234 whole entry V561D): as the sequence (P16234 whole entry) above, with V561D counted along it
Platelet-derived growth factor receptor alpha (Homo sapiens), P16234 [T674I], sequence (P16234 whole entry T674I): as the sequence (P16234 whole entry) above, with T674I counted along it
Platelet-derived growth factor receptor alpha (Homo sapiens), P16234 [D842V], sequence (P16234 whole entry D842V): as the sequence (P16234 whole entry) above, with D842V counted along it

In the case of `COC(=O)Nc1nc2cc(Oc3ccc(NC(=O)Nc4cccc(C(=O)O)c4)cc3)ccc2[nH]1`, the inhibition [1] was 2.82%, the inhibition [2] was 10.8% and the inhibition [3] was 39.3%. For the same compound, the inhibition [4] was 0.99%, the inhibition [5] was 1.56% and the inhibition [6] was 6.17%. It also gave an inhibition [7] of 35.1%, an inhibition [8] of 18.8% and an inhibition [9] of 43.9%. The inhibition [10] was 6.26%.
For `CCn1c(-c2nonc2N)nc2cncc(C(=O)N3CCNCC3)c21`, the inhibition [1] was 4.88%, the inhibition [2] was 6.44% and the inhibition [3] was 9.34%. It also gave an inhibition [4] of 1.69%, an inhibition [5] of 6.27% and an inhibition [6] of 4.21%. It also gave an inhibition [7] of 6.95%, an inhibition [8] of 1.16% and an inhibition [9] of 4.29%. It also gave an inhibition [10] of 1.44%.
With `COc1ccccc1Nc1ncc(-c2ccccc2)o1` the inhibition [1] was 2.74%, the inhibition [2] was 14.1% and the inhibition [3] was 47.5%. It also gave an inhibition [4] of 4.24%, an inhibition [5] of 6.87% and an inhibition [6] of 16.9%. The inhibition [7] was 69.4%, the inhibition [8] was 35.6% and the inhibition [9] was 53.5%. For the same compound, the inhibition [10] was 11.1%.
Work on `COc1ccc(COc2ccc(Cc3cnc(N)nc3N)cc2OC)cc1` yielded an inhibition [1] of 9.52%, an inhibition [2] of 10.9% and an inhibition [3] of 15.7%. The inhibition [4] was 0.95%, the inhibition [5] was 1.88% and the inhibition [6] was 2.62%. The inhibition [7] was 1.3%, the inhibition [8] was 2.4% and the inhibition [9] was 5.93%. The inhibition [10] was 8.68%.
`Cc1ccc(NC(=O)c2ccnc(N3CCCC3)c2)cc1-c1ccc(C(=O)NCC2CC2)cc1` was tested, and the inhibition [1] was 9.18%, the inhibition [2] was 9.86% and the inhibition [3] was 20.7%. It also gave an inhibition [4] of 3.63%, an inhibition [5] of 5.68% and an inhibition [6] of 6.03%. The inhibition [7] was 5.86%, the inhibition [8] was 2.7% and the inhibition [9] was 11.8%. For the same compound, the inhibition [10] was 6.34%.
For `Nc1nc(-c2ccc3c(c2)C(=Cc2cc(Br)c(O)c(Br)c2)C(=O)N3)cs1`, the inhibition [1] was 2.75%, the inhibition [2] was 2.1% and the inhibition [3] was 5.96%. It also gave an inhibition [4] of 0.96%, an inhibition [5] of 2.21% and an inhibition [6] of 0.36%. It also gave an inhibition [7] of -0.01%, an inhibition [8] of 2.02% and an inhibition [9] of 2.58%. It also gave an inhibition [10] of 1.75%.
With `c1cnn2ncc(-c3ccnc(Nc4ccc5c(c4)OCCO5)n3)c2c1` the inhibition [1] was 26.9%, the inhibition [2] was 16.1% and the inhibition [3] was 51.5%. For the same compound, the inhibition [4] was 6.44%, the inhibition [5] was 40.6% and the inhibition [6] was 16.9%. The inhibition [7] was 74.7%, the inhibition [8] was 23.3% and the inhibition [9] was 61.7%. It also gave an inhibition [10] of 18.4%.
`Fc1cccc(COc2ccc(Nc3ncnc4cc(-c5ccc[nH]5)sc34)cc2Cl)c1` showed an inhibition [1] of 6.25%, an inhibition [2] of 9.2% and an inhibition [3] of 15.6%. The inhibition [4] was 2.17%, the inhibition [5] was 4.7% and the inhibition [6] was 4.02%. It also gave an inhibition [7] of 4.37%, an inhibition [8] of 2.42% and an inhibition [9] of 5.59%. The inhibition [10] was 3.02%.
For `O=C1NC(=O)C(c2cccc(Cl)c2)=C1Nc1ccc(O)c(Cl)c1`, the inhibition [1] was 2.41%, the inhibition [2] was 6.23% and the inhibition [3] was 15.1%. The inhibition [4] was 4.44%, the inhibition [5] was 6.47% and the inhibition [6] was 1.04%. The inhibition [7] was 1.36%, the inhibition [8] was 2.63% and the inhibition [9] was 9.34%. The inhibition [10] was 0.85%.
For `CCCN1CCC=C(c2ccc(Nc3nc(Nc4ccccc4C(N)=O)c4cc[nH]c4n3)c(C)c2)C1`, the inhibition [1] was 20.5%, the inhibition [2] was 9.67% and the inhibition [3] was 40.6%. It also gave an inhibition [4] of 2.55%, an inhibition [5] of 24.2% and an inhibition [6] of 4.99%. The inhibition [7] was 9.94%, the inhibition [8] was 5.63% and the inhibition [9] was 28.7%. It also gave an inhibition [10] of 8.75%.
`CS(=O)(=O)CCNCc1ccc(-c2ccc3ncnc(Nc4ccc(OCc5cccc(F)c5)c(C(F)(F)F)c4)c3c2)o1` gave an inhibition [1] of 2.72%, an inhibition [2] of 2.57% and an inhibition [3] of 6.52%. The inhibition [4] was 2.53%, the inhibition [5] was 4.33% and the inhibition [6] was 5.78%. The inhibition [7] was 5.59%, the inhibition [8] was 3.25% and the inhibition [9] was 3.17%. It also gave an inhibition [10] of -0.33%.
Compound `CCc1cccc(NC(=O)Nc2ccc(Oc3ccc4nc(NC(=O)OC)[nH]c4c3)cc2)c1` has an inhibition [1] of 31.1%, an inhibition [2] of 88.5% and an inhibition [3] of 96.8%. It also gave an inhibition [4] of 11.7%, an inhibition [5] of 20.5% and an inhibition [6] of 75.7%. For the same compound, the inhibition [7] was 100%, the inhibition [8] was 86.6% and the inhibition [9] was 94.5%. For the same compound, the inhibition [10] was 40.4%.
With `O=C1Nc2ccc(C(=O)c3ccco3)cc2C1=Cc1cc(Cl)c(O)c(Cl)c1` the inhibition [1] was 8.26%, the inhibition [2] was 8.06% and the inhibition [3] was 26%. The inhibition [4] was 4.54%, the inhibition [5] was 19.8% and the inhibition [6] was 6.25%. For the same compound, the inhibition [7] was 11.5%, the inhibition [8] was 7.12% and the inhibition [9] was 26.8%. The inhibition [10] was 7.32%.
In the case of `COc1ccc2cc(-c3c(-c4ccncc4)nc(-c4ccc([S+](C)[O-])cc4)n3C)ccc2c1` (stereo not given), the inhibition [1] was 3.4%, the inhibition [2] was 2.55% and the inhibition [3] was 10%. It also gave an inhibition [4] of 2.12%, an inhibition [5] of 4.78% and an inhibition [6] of 3.93%. It also gave an inhibition [7] of 2.95%, an inhibition [8] of -1.44% and an inhibition [9] of 3.24%. The inhibition [10] was 2.46%.
Compound `NC(=O)c1ccc(-c2nc(-c3ccccn3)c(-c3ccc4c(c3)OCO4)[nH]2)cc1` has an inhibition [1] of 3.59%, an inhibition [2] of 6.2% and an inhibition [3] of 9.06%. It also gave an inhibition [4] of 1.44%, an inhibition [5] of 2.57% and an inhibition [6] of 8.08%. For the same compound, the inhibition [7] was 5.68%, the inhibition [8] was 2.28% and the inhibition [9] was 4.53%. It also gave an inhibition [10] of 2.41%.
`CS(=O)(=O)CCN(CC#N)Cc1ccc(-c2ccc3ncnc(Nc4ccc(OCc5cccc(F)c5)c(Cl)c4)c3c2)o1` showed an inhibition [1] of 1.87%, an inhibition [2] of 5.88% and an inhibition [3] of 10.3%. It also gave an inhibition [4] of 1.15%, an inhibition [5] of 3.78% and an inhibition [6] of 1.63%. It also gave an inhibition [7] of 5.75%, an inhibition [8] of 1.15% and an inhibition [9] of 4.06%. It also gave an inhibition [10] of 4.64%.
`COC(=O)Nc1nc2cc(Oc3cccc(NC(=O)Nc4cc(C(F)(F)F)ccc4F)c3)ccc2[nH]1` gave an inhibition [1] of 32.3%, an inhibition [2] of 48.6% and an inhibition [3] of 80.2%. The inhibition [4] was 2.6%, the inhibition [5] was 8.72% and the inhibition [6] was 4.75%. For the same compound, the inhibition [7] was 37.5%, the inhibition [8] was 40.7% and the inhibition [9] was 87.4%. The inhibition [10] was 11.4%.
